Measurements reported in PubChem BioAssay AID1159580 (chemical genetic matrix, 2015).
About 2,000 (36%) of roughly 5,500 compounds were called active. Not shown: some 18% with an inconclusive outcome. Cut-off read from the data, not from the text of the source: active = normalized growth mostly below about 0.91 (no sharp cut-off); inconclusive = no clear call, values can overlap the other calls; inactive = mostly above about 0.92. Some of the results follow.

Test: chemical genetic growth profiling, strain panel (AID 1159580);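 note: tested at 20 µM; growth read once vehicle control cultures reached saturation at 30 °C; 1 = growth at the plate median or of vehicle wells; lower values mean less growth of the strain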
Conditions: S. cerevisiae deletion strains, growth OD

Measured: normalized growth

NC1(C(=O)O)CCc2cc(C(=O)O)ccc21 (stereo not drawn)
inactive: locus YAL040C, strain CLN3, stronger effect = lower value 0.959 | locus YER002W, strain NOP16, stronger effect = lower value 0.997 | locus YGR078C, strain PAC10, stronger effect = lower value 1.01 | locus YNL128W, strain TEP1, stronger effect = lower value 0.997 | locus YNL175C, strain NOP13, stronger effect = lower value 0.988 | locus YNL197C, strain WHI3, stronger effect = lower value 0.998 | locus YNL224C, strain SQS1, stronger effect = lower value 1.01 | locus YOR083W, strain WHI5 (second series), stronger effect = lower value 0.993
